Measurements from PubChem BioAssay AID1159580 (chemical genetic matrix, 2015).
Where “and” joins values, the source holds several entries; their conditions need not be identical. Equal entries are not always repeated. Hit rate of the full screen: of about 5,500 compounds, about 2,000 (36%) were called active. Roughly 18% stayed inconclusive and do not appear here. Cut-off read from the data, not from the text of the source: active = normalized growth mostly below about 0.91 (no sharp cut-off); inconclusive = no clear call, values can overlap the other calls; inactive = mostly above about 0.92. The list shows a part of the results.

Test: chemical genetic growth profiling, strain panel (AID 1159580);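 note: tested at 20 µM; growth read once vehicle control cultures reached saturation at 30 °C; 1 = growth at the plate median or of vehicle wells; lower values mean less growth of the strain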
Details: S. cerevisiae deletion strains, growth OD

Measured: normalized growth

COc1ccccc1OCC(O)COC(N)=O (stereo not drawn)
inactive: locus YAL013W, strain DEP1, active compounds read low 0.997 | locus YAL021C, strain ccr4, active compounds read low 0.991 | locus YAL026C, strain drs2, active compounds read low 0.99 | locus YAL030W, strain snc1, active compounds read low 0.996 | locus YBL061C, strain skt5, active compounds read low 0.989 | locus YBR009C, strain hhf1, active compounds read low 0.97 | locus YBR021W, strain FUR4, active compounds read low 1.02 | locus YBR023C, strain chs3, active compounds read low 0.966 | locus YBR171W, strain sec66, active compounds read low 0.981 | locus YBR229C, strain ROT2, active compounds read low 1 | locus YBR231C, strain swc5, active compounds read low 0.992 | locus YBR279W, strain paf1, active compounds read low 0.976 | locus YCL011C, strain gbp2, active compounds read low 0.979 | locus YCL016C, strain dcc1, active compounds read low 0.962 | locus YCL029C, strain bik1, active compounds read low 0.997 | locus YCL061C, strain MRC1, active compounds read low 0.973 | locus YCL069W, strain vba3, active compounds read low 0.996 | locus YCR088W, strain abp1, active compounds read low 0.985 | locus YDL005C, strain med2, active compounds read low 0.987 | locus YDL035C, strain GPR1, active compounds read low 1 | locus YDL040C, strain nat1, active compounds read low 0.992 | locus YDL074C, strain BRE1, active compounds read low 0.995 | locus YDL101C, strain DUN1, active compounds read low 0.997 | locus YDL134C, strain PPH21, active compounds read low 1.01 | locus YDL185W, strain tfp1, active compounds read low 0.957 | locus YDL192W, strain arf1, active compounds read low 0.977 | locus YDR001C, strain nth1, active compounds read low 0.991 | locus YDR069C, strain doa4, active compounds read low 0.996 | locus YDR101C, strain arx1, active compounds read low 1.04 | locus YDR137W, strain rgp1, active compounds read low 0.965 | locus YDR159W, strain sac3, active compounds read low 1.01 | locus YDR162C, strain NBP2, active compounds read low 1 | locus YDR195W, strain ref2 1.01 | locus YDR297W, strain sur2, active compounds read low 0.996 | locus YDR318W, strain mcm21, active compounds read low 0.993 | locus YDR334W, strain swr1, active compounds read low 0.978 | locus YDR335W, strain msn5, active compounds read low 0.993 | locus YDR388W, active compounds read low 1 | locus YDR392W, strain spt3, active compounds read low 0.918 | locus YDR502C, strain sam2, active compounds read low 0.997 | locus YEL003W, strain gim4, active compounds read low 1 | locus YEL037C, strain rad23, active compounds read low 0.985 | locus YEL061C, strain CIN8 (second series), active compounds read low 0.984 | locus YEL061C, strain CIN8, active compounds read low 0.98 | locus YER015W, strain faa2, active compounds read low 0.974 | locus YER016W, strain bim1, active compounds read low 1.02 | locus YER110C, active compounds read low 0.983 | locus YER111C, strain swi4, active compounds read low 0.981 | locus YER155C, strain BEM2 (second series), active compounds read low 1 | locus YER155C, strain BEM2, active compounds read low 0.993 | locus YER167W, strain BCK2, active compounds read low 0.99 | locus YFR010W, strain ubp6, active compounds read low 0.987 | locus YGL078C, strain dbp3, active compounds read low 0.984 | locus YGL086W, strain mad1, active compounds read low 1.02 | locus YGL167C, strain pmr1, active compounds read low 0.983 | locus YGL173C, strain kem1, active compounds read low 0.992 | locus YGL227W, strain vid30, active compounds read low 0.988 | locus YGL240W, strain doc1, active compounds read low 1.02 | locus YGL248W, strain PDE1, active compounds read low 0.999 | locus YGL253W, strain hxk2, active compounds read low 0.985 | locus YGR078C, strain PAC10, active compounds read low 1 | locus YGR135W, strain pre9, active compounds read low 0.961 | locus YGR229C, strain SMI1, active compounds read low 1 | locus YGR252W, strain gcn5, active compounds read low 0.988 | locus YHR013C, strain ard1, active compounds read low 0.952 | locus YHR027C, strain rpn1, active compounds read low 1 | locus YHR030C, strain SLT2, active compounds read low 0.996 and 1.06 | locus YHR079C, strain IRE1 (second series), active compounds read low 0.991 | locus YHR079C, strain IRE1, active compounds read low 1.05 | locus YHR094C, strain hxt1, active compounds read low 1 | locus YHR129C, strain ARP1, active compounds read low 1 | locus YHR142W, strain chs7, active compounds read low 0.965 | locus YHR200W, strain rpn10, active compounds read low 0.985 | locus YIL066C, strain RNR3, active compounds read low 1 | locus YIL073C, strain SPO22, active compounds read low 0.94 | locus YIL125W, strain kgd1, active compounds read low 0.999 | locus YIR030C, strain dcg1, active compounds read low 0.985 | locus YJL092W, strain hpr5, active compounds read low 0.984 | locus YJL095W, strain BCK1 (second series), active compounds read low 0.991 | locus YJL095W, strain BCK1, active compounds read low 0.991 and 1.03 | locus YJL115W, strain asf1, active compounds read low 0.975 | locus YJL129C, strain trk1, active compounds read low 0.972 | locus YJL134W, strain LCB3, active compounds read low 0.99 | locus YJL154C, strain vps35, active compounds read low 0.992 | locus YJL164C, strain tpk1, active compounds read low 0.97 | locus YJL166W, strain qcr8, active compounds read low 0.96 | locus YJL168C, strain set2, active compounds read low 1 | locus YJL187C, strain SWE1 (second series), active compounds read low 1 | locus YJL187C, strain SWE1, active compounds read low 0.99 | locus YJR043C, strain POL32, active compounds read low 1.02 | locus YJR066W, strain TOR1, active compounds read low 0.984 | locus YKL009W, strain mrt4, active compounds read low 0.973 | locus YKL068W, active compounds read low 0.989 | locus YKL085W, strain MDH1 (second series), active compounds read low 0.982 | locus YKL085W, strain MDH1, active compounds read low 0.982 | locus YKL160W, strain elf1, active compounds read low 0.965 | locus YKL190W, strain CNB1, active compounds read low 0.976 | locus YKR001C, strain vps1, active compounds read low 1 | locus YKR026C, strain gcn3, active compounds read low 0.992 | locus YKR091W, strain srl3, active compounds read low 0.981 | locus YLL001W, strain dnm1, active compounds read low 0.968 | locus YLL026W, active compounds read low 0.995 | locus YLL041C, strain sdh2, active compounds read low 0.998 | locus YLR027C, strain aat2, active compounds read low 0.997 | locus YLR039C, strain RIC1, active compounds read low 0.941 | locus YLR058C, strain SHM2, active compounds read low 0.999 | locus YLR102C, strain apc9, active compounds read low 0.991 | locus YLR113W, strain HOG1, active compounds read low 1.02 | locus YLR221C, strain rsa3, active compounds read low 0.965 | locus YLR258W, strain gsy2, active compounds read low 0.974 | locus YLR262C, strain YPT6 (second series), active compounds read low 0.966 | locus YLR262C, strain YPT6, active compounds read low 0.985 | locus YLR268W, strain sec22, active compounds read low 0.99 | locus YLR320W, strain mms22, active compounds read low 0.964 | locus YLR330W, strain CHS5, active compounds read low 0.991 | locus YLR342W, strain FKS1 (second series), active compounds read low 1.01 | locus YLR342W, strain FKS1, active compounds read low 0.981 | locus YLR357W, strain rsc2, active compounds read low 0.963 | locus YLR370C, strain arc18, active compounds read low 0.987 | locus YLR371W, strain rom2, active compounds read low 1 | locus YLR384C, strain iki3, active compounds read low 0.979 | locus YLR418C, strain cdc73, active compounds read low 0.988 | locus YML016C, strain PPZ1, active compounds read low 1 | locus YML032C, strain rad52, active compounds read low 1 | locus YML120C, strain ndi1, active compounds read low 0.958 | locus YML124C, strain tub3, active compounds read low 0.988 | locus YMR058W, strain fet3, active compounds read low 0.991 | locus YMR078C, strain ctf18, active compounds read low 0.986 | locus YMR125W, strain sto1, active compounds read low 0.971 | locus YMR129W, active compounds read low 0.988 | locus YMR205C, strain PFK2, active compounds read low 0.964 | locus YMR223W, strain ubp8, active compounds read low 0.964 | locus YMR231W, strain pep5, active compounds read low 0.983 | locus YMR307W, strain GAS1, active compounds read low 1.02 | locus YNL067W, strain RPL9B, active compounds read low 0.986 | locus YNL071W, strain lat1, active compounds read low 0.982 | locus YNL128W, strain TEP1, active compounds read low 0.977 | locus YNL153C, strain GIM3, active compounds read low 1.01 | locus YNL183C, strain NPR1, active compounds read low 0.976 | locus YNL209W, strain ssb2, active compounds read low 0.984 | locus YNL233W, strain BNI4, active compounds read low 0.995 | locus YNL248C, strain rpa49, active compounds read low 0.985 | locus YNL250W, strain rad50, active compounds read low 0.967 | locus YNL271C, strain bni1, active compounds read low 0.977 | locus YNL298W, strain CLA4, active compounds read low 0.99 | locus YNL307C, strain MCK1, active compounds read low 0.999 | locus YNL322C, strain KRE1 (second series), active compounds read low 0.987 | locus YNL322C, strain KRE1, active compounds read low 0.997 | locus YNR049C, strain mso1, active compounds read low 0.99 | locus YNR052C, strain pop2, active compounds read low 0.992 | locus YOL006C, strain TOP1, active compounds read low 1.01 | locus YOL012C, strain htz1 0.742 | locus YOL147C, strain pex11, active compounds read low 0.987 | locus YOR001W, strain rrp6, active compounds read low 1.01 | locus YOR061W, strain CKA2, active compounds read low 1 | locus YOR069W, strain VPS5, active compounds read low 0.992 | locus YOR070C, strain gyp1, active compounds read low 0.988 | locus YOR080W, strain dia2, active compounds read low 0.987 | locus YOR083W, strain WHI5, active compounds read low 0.954 | locus YOR106W, strain vam3, active compounds read low 0.955 | locus YOR136W, strain idh2, active compounds read low 0.989 | locus YOR144C, strain elg1, active compounds read low 0.997 | locus YOR184W, strain ser1, active compounds read low 0.989 | locus YOR231W, strain MKK1, active compounds read low 1.04 | locus YOR265W, strain rbl2, active compounds read low 0.992 | locus YOR270C, strain vph1, active compounds read low 0.972 | locus YOR290C, strain snf2, active compounds read low 0.886 | locus YOR316C, strain cot1, active compounds read low 0.984 | locus YPL051W, strain arl3, active compounds read low 1.01 | locus YPL078C, strain atp4, active compounds read low 0.97 | locus YPL106C, strain sse1, active compounds read low 0.978 | locus YPL240C, strain hsp82, active compounds read low 0.996 | locus YPL256C, strain CLN2, active compounds read low 1.06 | locus YPR119W, strain clb2, active compounds read low 0.991 | locus YPR141C, strain kar3, active compounds read low 0.966 | locus YPR163C, strain tif3, active compounds read low 0.988 | locus YPR167C, strain met16, active compounds read low 0.995 | strain wtn01, active compounds read low 0.991
